# From article PMC7862700, “An all-to-all approach to the identification of sequence-specific readers for epigenetic DNA modifications on cytosine”
# What was measured:
# Assay in all cases: DAPPL (digital affinity profiling via proximity ligation, sequencing); 10 mM Tris-HCl pH 7.5, 50 mM NaCl, 1 mM DTT, 4% glycerol, room temperature, 30 min; GST-TFs on glutathione beads, 16-mer random dsDNA library, 0.1% formaldehyde crosslink after washing; high values mean tight binding
# FEV = target: T1, FEV (Homo sapiens, UniProt Q99581 1-238); conditions: protein: recombinant; tags: N-terminal GST; dsDNA, one strand shown
# T1 sequence: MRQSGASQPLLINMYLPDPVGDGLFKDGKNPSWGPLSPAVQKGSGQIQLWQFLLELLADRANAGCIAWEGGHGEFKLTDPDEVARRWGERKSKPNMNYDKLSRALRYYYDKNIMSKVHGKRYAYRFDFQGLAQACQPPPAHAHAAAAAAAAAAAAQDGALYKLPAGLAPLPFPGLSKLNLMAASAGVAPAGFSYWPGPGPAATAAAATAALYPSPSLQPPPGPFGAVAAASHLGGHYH
# Procedure, shortened: (§1)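 Pools of DNA-barcoded human transcription factors, expressed in yeast as GST fusions on glutathione beads and combined with a tag-only sample, were incubated with 200 nmole of a 16-mer random double-stranded DNA library. Incubation took 30 min at room temperature in Tris/NaCl/DTT/glycerol buffer and was followed by washing, 0.1% formaldehyde crosslinking, proximity ligation (BsaI/T4 ligase, 1 h, 37 °C), PCR amplification and sequencing on an Illumina NextSeq500. Binding signal is the ratio of a hexamer's read frequency for a factor to its frequency for the tag-only sample.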
# ETV5 = ETV5 (Homo sapiens, UniProt P41161 1-510); conditions: protein: recombinant; tags: N-terminal GST; dsDNA, one strand shown
# Procedure, shortened: as §1
# HSF1 = HSF1 (Homo sapiens, UniProt Q00613 1-529); conditions: protein: recombinant; tags: N-terminal GST; chain copies: 3; dsDNA, one strand shown
# Procedure, shortened: as §1
# SPIC = target: T2, SPIC (Homo sapiens, UniProt Q8N5J4 1-248); conditions: protein: recombinant; tags: N-terminal GST; dsDNA, one strand shown
# T2 sequence: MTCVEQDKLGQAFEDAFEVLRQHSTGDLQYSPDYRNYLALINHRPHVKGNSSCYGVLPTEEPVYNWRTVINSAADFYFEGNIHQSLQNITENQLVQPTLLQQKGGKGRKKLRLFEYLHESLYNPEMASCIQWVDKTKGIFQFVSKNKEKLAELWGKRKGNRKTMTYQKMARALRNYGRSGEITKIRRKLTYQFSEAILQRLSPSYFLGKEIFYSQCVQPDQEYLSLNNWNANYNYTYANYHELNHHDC
# Procedure, shortened: as §1
# ELF4 = ELF4 (Homo sapiens, UniProt Q99607 1-663); conditions: protein: recombinant; tags: N-terminal GST; dsDNA, one strand shown
# Procedure, shortened: as §1
# ELK4 = target: T3, ELK4 (Homo sapiens, UniProt P28324-2 1-405); conditions: protein: recombinant; tags: N-terminal GST; dsDNA, one strand shown
# T3 sequence: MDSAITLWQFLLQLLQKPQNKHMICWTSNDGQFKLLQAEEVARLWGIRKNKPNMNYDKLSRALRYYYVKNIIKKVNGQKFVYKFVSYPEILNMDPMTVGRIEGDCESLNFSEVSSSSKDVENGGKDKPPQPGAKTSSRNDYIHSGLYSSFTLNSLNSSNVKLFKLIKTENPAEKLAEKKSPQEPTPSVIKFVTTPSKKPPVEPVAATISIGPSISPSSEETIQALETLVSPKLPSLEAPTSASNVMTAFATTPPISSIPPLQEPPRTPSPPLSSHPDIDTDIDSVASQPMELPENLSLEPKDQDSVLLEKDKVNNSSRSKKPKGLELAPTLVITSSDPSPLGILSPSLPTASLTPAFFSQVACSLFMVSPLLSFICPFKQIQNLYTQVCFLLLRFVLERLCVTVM
# Procedure, shortened: as §1
# ETV2 = target: T4, ETV2 (Homo sapiens, UniProt O00321 1-342); conditions: protein: recombinant; tags: N-terminal GST; dsDNA, one strand shown
# T4 sequence: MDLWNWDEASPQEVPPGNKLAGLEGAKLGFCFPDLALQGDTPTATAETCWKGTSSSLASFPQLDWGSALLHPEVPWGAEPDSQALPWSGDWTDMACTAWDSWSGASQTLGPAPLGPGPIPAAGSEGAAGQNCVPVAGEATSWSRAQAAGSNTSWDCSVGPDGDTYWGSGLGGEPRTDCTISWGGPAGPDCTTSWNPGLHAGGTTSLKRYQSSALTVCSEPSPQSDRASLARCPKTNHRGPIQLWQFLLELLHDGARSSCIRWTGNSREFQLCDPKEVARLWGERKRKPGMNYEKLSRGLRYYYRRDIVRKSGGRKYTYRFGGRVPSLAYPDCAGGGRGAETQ
# Procedure, shortened: as §1
# ELF3 = target: T5, ELF3 (Homo sapiens, UniProt P78545 1-371); conditions: protein: recombinant; tags: N-terminal GST; dsDNA, one strand shown
# T5 sequence: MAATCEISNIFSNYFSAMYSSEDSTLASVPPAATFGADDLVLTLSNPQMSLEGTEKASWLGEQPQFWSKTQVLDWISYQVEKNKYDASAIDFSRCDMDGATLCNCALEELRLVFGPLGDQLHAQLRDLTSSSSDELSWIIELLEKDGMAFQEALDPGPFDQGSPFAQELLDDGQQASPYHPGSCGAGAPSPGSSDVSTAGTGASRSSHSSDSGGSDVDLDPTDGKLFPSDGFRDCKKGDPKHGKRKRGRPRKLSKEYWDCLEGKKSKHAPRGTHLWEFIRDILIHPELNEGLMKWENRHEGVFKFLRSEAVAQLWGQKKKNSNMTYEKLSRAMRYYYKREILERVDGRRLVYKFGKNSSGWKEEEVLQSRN
# Procedure, shortened: as §1
# CRX = CRX (Homo sapiens, UniProt O43186 1-299); conditions: protein: recombinant; tags: N-terminal GST; dsDNA, one strand shown
# Procedure, shortened: as §1
# ETV1 = ETV1 (Homo sapiens, UniProt P50549 1-477); conditions: protein: recombinant; tags: N-terminal GST; dsDNA, one strand shown
# Procedure, shortened: as §1
# ERF = target: T6, ERF (Homo sapiens, UniProt P50548 1-548); conditions: protein: recombinant; tags: N-terminal GST; dsDNA, one strand shown
# T6 sequence: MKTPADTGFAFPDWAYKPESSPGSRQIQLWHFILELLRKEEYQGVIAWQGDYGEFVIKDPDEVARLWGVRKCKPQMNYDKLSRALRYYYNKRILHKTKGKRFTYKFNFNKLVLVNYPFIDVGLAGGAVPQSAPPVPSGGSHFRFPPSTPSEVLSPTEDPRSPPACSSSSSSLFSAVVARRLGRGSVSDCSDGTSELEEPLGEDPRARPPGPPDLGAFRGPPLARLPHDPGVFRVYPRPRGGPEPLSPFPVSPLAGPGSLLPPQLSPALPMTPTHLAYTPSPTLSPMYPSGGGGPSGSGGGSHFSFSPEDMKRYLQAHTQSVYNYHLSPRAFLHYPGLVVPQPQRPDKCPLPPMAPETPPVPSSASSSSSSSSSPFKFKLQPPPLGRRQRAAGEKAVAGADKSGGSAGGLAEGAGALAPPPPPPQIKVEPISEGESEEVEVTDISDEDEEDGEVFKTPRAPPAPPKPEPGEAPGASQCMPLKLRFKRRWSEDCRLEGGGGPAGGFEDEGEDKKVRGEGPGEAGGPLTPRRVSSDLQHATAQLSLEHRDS
# Procedure, shortened: as §1
# ETV3L = target: T7, ETV3L (Homo sapiens, UniProt Q6ZN32 1-361); conditions: protein: recombinant; tags: N-terminal GST; dsDNA, one strand shown
# T7 sequence: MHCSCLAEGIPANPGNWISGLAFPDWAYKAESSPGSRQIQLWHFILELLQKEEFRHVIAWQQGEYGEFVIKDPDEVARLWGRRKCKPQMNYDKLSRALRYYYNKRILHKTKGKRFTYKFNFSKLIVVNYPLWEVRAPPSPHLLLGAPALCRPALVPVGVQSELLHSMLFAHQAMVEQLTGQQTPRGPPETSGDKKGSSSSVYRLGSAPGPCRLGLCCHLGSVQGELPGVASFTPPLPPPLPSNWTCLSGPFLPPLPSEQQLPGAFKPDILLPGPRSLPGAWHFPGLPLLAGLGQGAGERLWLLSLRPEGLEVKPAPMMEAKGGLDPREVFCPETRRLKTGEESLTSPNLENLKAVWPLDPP
# Procedure, shortened: as §1
# ETS2 = target: T8, ETS2 (Homo sapiens, UniProt P15036 1-469); conditions: protein: recombinant; tags: N-terminal GST; dsDNA, one strand shown
# T8 sequence: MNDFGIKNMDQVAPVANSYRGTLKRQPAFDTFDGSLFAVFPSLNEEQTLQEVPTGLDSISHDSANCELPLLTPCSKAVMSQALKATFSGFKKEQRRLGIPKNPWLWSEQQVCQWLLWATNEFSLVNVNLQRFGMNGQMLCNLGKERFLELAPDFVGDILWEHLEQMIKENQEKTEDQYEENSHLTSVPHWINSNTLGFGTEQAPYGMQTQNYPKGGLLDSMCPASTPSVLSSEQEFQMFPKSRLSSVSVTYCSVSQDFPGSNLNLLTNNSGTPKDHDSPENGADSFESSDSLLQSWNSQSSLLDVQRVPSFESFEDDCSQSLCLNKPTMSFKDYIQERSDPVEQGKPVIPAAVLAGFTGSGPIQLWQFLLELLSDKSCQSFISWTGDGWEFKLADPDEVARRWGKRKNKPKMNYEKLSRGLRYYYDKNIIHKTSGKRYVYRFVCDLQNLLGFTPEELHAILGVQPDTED
# Procedure, shortened: as §1
# SPDEF = target: T9, SPDEF (Homo sapiens, UniProt O95238 1-335); conditions: protein: recombinant; tags: N-terminal GST; dsDNA, one strand shown
# T9 sequence: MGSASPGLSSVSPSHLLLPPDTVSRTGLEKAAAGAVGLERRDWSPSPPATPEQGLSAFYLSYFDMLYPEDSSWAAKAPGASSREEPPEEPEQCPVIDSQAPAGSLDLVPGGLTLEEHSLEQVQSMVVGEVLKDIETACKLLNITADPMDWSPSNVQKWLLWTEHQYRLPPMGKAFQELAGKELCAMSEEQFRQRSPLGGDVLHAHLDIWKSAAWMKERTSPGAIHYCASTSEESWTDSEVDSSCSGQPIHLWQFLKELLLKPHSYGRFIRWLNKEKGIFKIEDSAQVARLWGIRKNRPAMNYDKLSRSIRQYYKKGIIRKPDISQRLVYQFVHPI
# Procedure, shortened: as §1
# ETV7 = target: T10, ETV7 (Homo sapiens, UniProt Q9Y603 1-341); conditions: protein: recombinant; tags: N-terminal GST; dsDNA, one strand shown
# T10 sequence: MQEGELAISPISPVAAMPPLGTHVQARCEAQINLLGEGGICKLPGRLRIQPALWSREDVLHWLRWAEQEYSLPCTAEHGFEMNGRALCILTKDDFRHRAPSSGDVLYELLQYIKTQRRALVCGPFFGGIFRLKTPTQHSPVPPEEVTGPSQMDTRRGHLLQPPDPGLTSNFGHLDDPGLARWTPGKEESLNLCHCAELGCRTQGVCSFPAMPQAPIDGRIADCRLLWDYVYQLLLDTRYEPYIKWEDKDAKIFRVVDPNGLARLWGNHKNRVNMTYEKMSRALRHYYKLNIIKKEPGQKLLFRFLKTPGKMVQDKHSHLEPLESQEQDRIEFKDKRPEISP
# Procedure, shortened: as §1
# ELF5 = target: T11, ELF5 (Homo sapiens, UniProt Q9UKW6-2 1-255); conditions: protein: recombinant; tags: N-terminal GST; dsDNA, one strand shown
# T11 sequence: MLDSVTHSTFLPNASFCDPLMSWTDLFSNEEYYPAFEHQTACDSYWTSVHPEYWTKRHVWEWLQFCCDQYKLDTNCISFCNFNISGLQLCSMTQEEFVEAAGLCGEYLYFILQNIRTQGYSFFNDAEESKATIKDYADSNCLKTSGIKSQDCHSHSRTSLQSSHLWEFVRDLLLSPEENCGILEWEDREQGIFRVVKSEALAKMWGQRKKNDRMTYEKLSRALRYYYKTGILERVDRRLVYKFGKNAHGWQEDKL
# Procedure, shortened: as §1
# ETV3 = target: T12, ETV3 (Homo sapiens, UniProt P41162-2 1-143); conditions: protein: recombinant; tags: N-terminal GST; dsDNA, one strand shown
# T12 sequence: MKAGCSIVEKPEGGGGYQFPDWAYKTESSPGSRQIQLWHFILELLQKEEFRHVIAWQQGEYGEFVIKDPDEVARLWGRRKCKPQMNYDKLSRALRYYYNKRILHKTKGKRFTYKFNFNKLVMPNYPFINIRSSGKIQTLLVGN
# Procedure, shortened: as §1
# ETV6 = ETV6 (Homo sapiens, UniProt P41212 1-452); conditions: protein: recombinant; tags: N-terminal GST; dsDNA, one strand shown
# Procedure, shortened: as §1
# ETV5, sequence (P41161 whole entry): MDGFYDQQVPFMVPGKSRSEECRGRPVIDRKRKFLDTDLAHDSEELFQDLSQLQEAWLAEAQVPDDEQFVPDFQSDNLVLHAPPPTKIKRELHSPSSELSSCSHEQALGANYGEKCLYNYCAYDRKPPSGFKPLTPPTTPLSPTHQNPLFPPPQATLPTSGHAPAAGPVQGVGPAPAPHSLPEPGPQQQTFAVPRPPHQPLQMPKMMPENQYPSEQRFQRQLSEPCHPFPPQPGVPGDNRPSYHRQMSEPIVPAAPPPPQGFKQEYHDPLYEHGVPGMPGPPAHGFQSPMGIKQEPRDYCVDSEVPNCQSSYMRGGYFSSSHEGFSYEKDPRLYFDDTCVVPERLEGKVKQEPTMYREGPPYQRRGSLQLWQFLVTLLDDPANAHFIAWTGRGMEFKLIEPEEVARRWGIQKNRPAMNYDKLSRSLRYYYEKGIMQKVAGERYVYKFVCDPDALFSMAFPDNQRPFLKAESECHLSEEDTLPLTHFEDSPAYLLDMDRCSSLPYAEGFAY
# ETV1, sequence (P50549 whole entry): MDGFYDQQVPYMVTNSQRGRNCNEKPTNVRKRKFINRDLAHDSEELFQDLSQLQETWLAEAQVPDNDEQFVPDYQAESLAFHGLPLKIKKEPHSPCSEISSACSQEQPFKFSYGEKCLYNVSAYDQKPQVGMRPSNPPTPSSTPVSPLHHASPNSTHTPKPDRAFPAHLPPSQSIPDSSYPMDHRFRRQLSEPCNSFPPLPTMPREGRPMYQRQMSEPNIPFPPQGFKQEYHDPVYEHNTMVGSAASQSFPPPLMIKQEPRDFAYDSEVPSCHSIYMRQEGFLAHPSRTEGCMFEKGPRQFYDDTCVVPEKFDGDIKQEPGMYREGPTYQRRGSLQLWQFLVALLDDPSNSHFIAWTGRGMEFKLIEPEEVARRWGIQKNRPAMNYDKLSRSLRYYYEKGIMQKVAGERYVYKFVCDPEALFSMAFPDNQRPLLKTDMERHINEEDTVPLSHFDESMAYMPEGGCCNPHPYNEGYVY
# HSF1, sequence (Q00613 whole entry): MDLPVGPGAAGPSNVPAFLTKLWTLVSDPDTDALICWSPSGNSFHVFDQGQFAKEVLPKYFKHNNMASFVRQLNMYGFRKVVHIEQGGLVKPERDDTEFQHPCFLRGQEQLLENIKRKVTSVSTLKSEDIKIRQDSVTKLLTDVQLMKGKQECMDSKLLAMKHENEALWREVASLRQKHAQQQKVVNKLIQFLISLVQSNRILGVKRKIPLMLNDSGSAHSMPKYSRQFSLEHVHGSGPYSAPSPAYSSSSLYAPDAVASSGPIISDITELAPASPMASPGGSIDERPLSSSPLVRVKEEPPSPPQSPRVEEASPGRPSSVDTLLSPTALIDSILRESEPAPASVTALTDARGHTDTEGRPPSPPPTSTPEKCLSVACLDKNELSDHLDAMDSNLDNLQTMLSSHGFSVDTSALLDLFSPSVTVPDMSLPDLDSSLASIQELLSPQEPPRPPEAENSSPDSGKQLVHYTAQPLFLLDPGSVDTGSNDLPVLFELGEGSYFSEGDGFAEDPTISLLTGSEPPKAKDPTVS
# ELF4, sequence (Q99607 whole entry): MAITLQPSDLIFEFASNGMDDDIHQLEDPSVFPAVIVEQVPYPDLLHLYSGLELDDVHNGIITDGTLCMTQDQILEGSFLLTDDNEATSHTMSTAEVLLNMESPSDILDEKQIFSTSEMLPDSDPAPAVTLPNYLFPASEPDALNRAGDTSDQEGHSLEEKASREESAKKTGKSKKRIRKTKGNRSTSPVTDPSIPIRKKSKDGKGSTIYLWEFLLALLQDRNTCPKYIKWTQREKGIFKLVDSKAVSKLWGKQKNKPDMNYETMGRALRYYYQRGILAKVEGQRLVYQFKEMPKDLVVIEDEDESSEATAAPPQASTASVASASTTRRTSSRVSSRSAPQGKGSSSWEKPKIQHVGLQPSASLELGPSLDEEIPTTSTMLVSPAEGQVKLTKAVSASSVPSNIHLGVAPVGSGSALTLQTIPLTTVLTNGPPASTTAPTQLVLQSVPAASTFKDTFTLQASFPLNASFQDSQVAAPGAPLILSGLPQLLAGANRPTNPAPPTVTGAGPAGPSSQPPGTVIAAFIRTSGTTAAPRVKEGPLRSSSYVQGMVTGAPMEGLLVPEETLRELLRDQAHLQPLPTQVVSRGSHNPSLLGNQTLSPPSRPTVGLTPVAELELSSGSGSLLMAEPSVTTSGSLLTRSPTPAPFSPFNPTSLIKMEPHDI
# CRX, sequence (O43186 whole entry): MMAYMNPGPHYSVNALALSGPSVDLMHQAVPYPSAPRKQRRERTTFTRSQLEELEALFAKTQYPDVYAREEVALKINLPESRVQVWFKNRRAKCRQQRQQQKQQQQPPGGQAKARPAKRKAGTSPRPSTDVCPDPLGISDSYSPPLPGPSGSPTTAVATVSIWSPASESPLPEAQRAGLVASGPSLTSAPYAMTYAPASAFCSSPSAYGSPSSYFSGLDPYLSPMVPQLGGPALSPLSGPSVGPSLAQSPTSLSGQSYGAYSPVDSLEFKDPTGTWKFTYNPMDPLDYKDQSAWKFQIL
# ETV6, sequence (P41212 whole entry): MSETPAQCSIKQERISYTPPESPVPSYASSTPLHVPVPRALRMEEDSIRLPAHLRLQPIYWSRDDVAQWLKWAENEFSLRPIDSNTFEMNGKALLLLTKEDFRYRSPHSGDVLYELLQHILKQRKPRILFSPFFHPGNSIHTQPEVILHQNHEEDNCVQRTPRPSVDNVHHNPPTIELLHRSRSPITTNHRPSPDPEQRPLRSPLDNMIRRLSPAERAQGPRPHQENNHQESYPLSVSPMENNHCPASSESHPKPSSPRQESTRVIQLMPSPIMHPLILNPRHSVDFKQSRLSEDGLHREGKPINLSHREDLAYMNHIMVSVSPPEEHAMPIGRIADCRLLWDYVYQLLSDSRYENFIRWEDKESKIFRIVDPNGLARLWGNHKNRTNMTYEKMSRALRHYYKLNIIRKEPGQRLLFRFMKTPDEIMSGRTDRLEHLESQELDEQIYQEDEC
sequence,measurement,setting,value
ATTCGC,binding signal,FEV,"1.24 fold enrichment (6-mer frequency, TF over GST control)"
same,binding signal,ETV5,"1.13 fold enrichment (6-mer frequency, TF over GST control)"
same,binding signal,HSF1,"1.47 fold enrichment (6-mer frequency, TF over GST control)"
same,binding signal,SPIC,"1.39 fold enrichment (6-mer frequency, TF over GST control)"
same,binding signal,ELF4,"1.11 fold enrichment (6-mer frequency, TF over GST control)"
same,binding signal,ELK4,"1.1 fold enrichment (6-mer frequency, TF over GST control)"
same,binding signal,ETV2,"1.29 fold enrichment (6-mer frequency, TF over GST control)"
same,binding signal,ELF3,"1.27 fold enrichment (6-mer frequency, TF over GST control)"
same,binding signal,CRX,"1.26 fold enrichment (6-mer frequency, TF over GST control)"
same,binding signal,ETV1,"1.11 fold enrichment (6-mer frequency, TF over GST control)"
same,binding signal,ERF,"1.24 fold enrichment (6-mer frequency, TF over GST control)"
same,binding signal,ETV3L,"1.23 fold enrichment (6-mer frequency, TF over GST control)"
same,binding signal,ETS2,"1.15 fold enrichment (6-mer frequency, TF over GST control)"
same,binding signal,SPDEF,"1.26 fold enrichment (6-mer frequency, TF over GST control)"
same,binding signal,ETV7,"1.12 fold enrichment (6-mer frequency, TF over GST control)"
same,binding signal,ELF5,"1.18 fold enrichment (6-mer frequency, TF over GST control)"
same,binding signal,ETV3,"1.23 fold enrichment (6-mer frequency, TF over GST control)"
same,binding signal,ETV6,"1.25 fold enrichment (6-mer frequency, TF over GST control)"
